Experimental data from PubChem BioAssay.
Values joined by “and” are separate entries in the source; they are usually repeats but may differ in a detail not shown here. Equal values may be shown once. Results filed as inconclusive are left out. Active and inactive are the calls of the source.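 The calls were made as follows, unless noted: active = normalized viability below 100% at a tested concentration; inactive = the rest.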

Experiments:
[1] = Wnt pathway potentiators raising nuclear beta-catenin – imaging, WNT3A-conditioned medium, mouse C2C12, NPC library, primary screen (AID 1117326; in the data active = nuclear beta-catenin stimulation mostly above about 4.2%, no sharp cut-off; inactive = mostly below about 10%); conditions: stronger effect = higher value
[2] = stimulators of insulin release from INS-1E, primary screen, cell-based, 5 mM glucose, NPC library (AID 1117329;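 active = compound raises insulin release from rat beta cells at 5 mM glucose, no numeric limit stated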); conditions: rat INS-1E insulin secretion, at 10 µM, stronger effect = higher value
[3] = growth inhibition of GSK3B-pretreated HCT116 cells – cell-based, CellTiter-Glo, 0.2 to 20 µM (AID 1117336;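 active = compounds lowering colon cancer cell viability after pretreatment blocking the GSK3B kinase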); conditions: HCT116 viability after GSK3B inhibitor, at 20 µM, stronger effect = higher value
[4] = inhibition of endothelial tube formation, primary screen, imaging, VEGF stimulated, CD31 staining, tube area, NPC library (AID 1117340;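 active = compound that reduces growth-factor-driven endothelial tube area in a mixed cell culture, no cutoff stated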); conditions: VEGF-stimulated ADSC/ECFC co-culture, at 10 µM, stronger effect = higher value
[5] = GLP1 release stimulators, primary, NCI-H716, NPC library (AID 1117341;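 active = compound raises GLP1 secretion from the human gut endocrine cells, with no numeric limit stated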); conditions: NCI-H716 cells, at 10 µM, stronger effect = higher value
[6] = HCT116 colon cancer cell growth inhibition, primary screen, CellTiter-Glo luminescence, NPC library (AID 1117342;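 active = compounds that lower survival of HCT116 colon cancer cells in the luminescence readout, no numeric limit stated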); conditions: at 20 µM (top of the series)
[7] = reduced SW480 viability measured with CellTiter-Glo, NPC library, primary (AID 1117343;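 active = compounds that lower viability of the colon cancer cells in the luminescence readout, with no numeric limit stated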); conditions: CellTiter-Glo luminescence; at 20 µM (top of the series) unless noted
[8] = NPC library primary testing for decreased DLD-1 cell viability via CellTiter-Glo (AID 1117346;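 active = compounds that lower survival of DLD-1 colon cancer cells in the luminescence readout, no cutoff given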); conditions: DLD-1 viability, CellTiter-Glo luminescence; at 20 µM (top of the series)
[9] = viability loss in pontine glioma line – cell-based, JHH-DIPG-1, MIPE4.0, CellTiter-Glo, qHTS, dose response (AID 1347062; cut-off not given, nearly all actives have AC50 up to about 27 µM;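 as to AC50: cells exposed to compound for two days before readout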); conditions: JHH-DIPG-1 viability, CellTiter-Glo ATP luminescence
[10] = viability loss in pontine glioma line – cell-based, SU-DIPG-XXV, MIPE5.0, CellTiter-Glo, qHTS, dose response (AID 1347065; cut-off not given, nearly all actives have AC50 up to about 26 µM;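 also: cells exposed to compound for 48 hours before ATP readout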); conditions: CellTiter-Glo ATP luminescence
[11] = growth inhibition of DIPG cells – cell-based, MIPE4.0 library, CellTiter-Glo luminescence, qHTS (AID 1347066; cut-off not given, nearly all actives have AC50 up to about 30 µM;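 also: cells exposed to compound for 48 hours before readout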); conditions: SU-DIPG-VI viability, CellTiter-Glo ATP luminescence
[12] = JHH-DIPG-1 glioma cell viability, MIPE5.0 library, CellTiter-Glo luminescence, qHTS (AID 1347067; cut-off not given, nearly all actives have AC50 up to about 26 µM;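 also: cells exposed to compound for 48 hours before readout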); conditions: JHH-DIPG-1 glioma viability, CellTiter-Glo ATP luminescence
[13] = viability loss with induced miR-34 in A549 – imaging, A549 dox-inducible miR-34, nuclei and caspase counts, primary screen (AID 1347080;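 active = compounds whose cell count with miR-34 switched on is under 0.7 times the count with it off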); conditions: A549 miR-34 inducible, Hoechst nuclei count, 48 h
[14] = MELAS cybrid and Rieske KO viability enhancers – cell-based, MELAS cybrids, Rieske KO mouse fibroblasts, CellTiter-Glo, primary screen (AID 1508586;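 active = mean z-score across replicates of 1.96 or higher in either the MELAS or the Rieske mutant cell line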;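 also: z relative to plate mean and SD of compound and empty wells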); conditions: low glucose
[15] = drug combination growth inhibition, ovarian cancer – cell-based, oncology-focused library, rucaparib conditional, profiling panel (AID 1508598); conditions: patient-derived ovarian cancer cells, CellTiter-Glo viability, 144 h, stronger effect = lower value
[16] = viability loss in pontine glioma line – cell-based, SU-DIPG-XIII, MIPE4.0, CellTiter-Glo, qHTS, dose response (AID 1347061; cut-off not given, nearly all actives have AC50 up to about 37 µM;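 also: cells exposed to compound for 48 hours before readout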); conditions: CellTiter-Glo ATP luminescence
[17] = growth inhibition of DIPG cells – cell-based, MIPE5.0 library, qHTS (AID 1347068; cut-off not given, nearly all actives have IC50 up to about 30 µM;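 as to IC50: cells exposed to compound for 48 hours before viability readout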); conditions: SU-DIPG-XXV viability
[18] = viability loss in pontine glioma line – cell-based, SU-DIPG-IV, MIPE4.0, CellTiter-Glo, qHTS, dose response (AID 1347063; cut-off not given, nearly all actives have AC50 up to about 30 µM;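 also: compound exposure lasted 48 hours before the viability readout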); conditions: CellTiter-Glo ATP luminescence
[19] = stronger effect = lower value, cell number ratio, induced over uninduced
[20] = measured here: relative caspase fold change +Dox/-Dox
[21] = measured here: total cells with miR-34 induction, stronger effect = lower value
[22] = measured here: total cells without miR-34 induction
[23] = MELAS cybrid survival, CellTiter-Glo 48 h, stronger effect = higher value
[24] = Rieske KO mouse fibroblast survival, CellTiter-Glo 72 h
[25] = at 0.000305 µM, OCI-C5x cells, with rucaparib 10 µM, 100% = cells with rucaparib alone
[26] = at 0.000305 µM, OCI-C5x cells, without rucaparib
[27] = at 0.000305 µM, OCI-P5x cells, with rucaparib 20 µM, 100% = cells with rucaparib alone
[28] = at 0.000305 µM, OCI-P5x cells, without rucaparib
[29] = at 0.00122 µM, OCI-C5x cells, with rucaparib 10 µM, 100% = cells with rucaparib alone
[30] = at 0.00122 µM, OCI-C5x cells, without rucaparib
[31] = at 0.00122 µM, OCI-P5x cells, with rucaparib 20 µM, 100% = cells with rucaparib alone
[32] = at 0.00122 µM, OCI-P5x cells, without rucaparib
[33] = at 0.00488 µM, OCI-C5x cells, with rucaparib 10 µM, 100% = cells with rucaparib alone
[34] = at 0.00488 µM, OCI-C5x cells, without rucaparib
[35] = at 0.00488 µM, OCI-P5x cells, with rucaparib 20 µM, 100% = cells with rucaparib alone
[36] = at 0.00488 µM, OCI-P5x cells, without rucaparib
[37] = at 0.0195 µM, OCI-C5x cells, with rucaparib 10 µM, 100% = cells with rucaparib alone
[38] = at 0.0195 µM, OCI-C5x cells, without rucaparib
[39] = at 0.0195 µM, OCI-P5x cells, with rucaparib 20 µM, 100% = cells with rucaparib alone
[40] = at 0.0195 µM, OCI-P5x cells, without rucaparib
[41] = at 0.0781 µM, OCI-C5x cells, with rucaparib 10 µM, 100% = cells with rucaparib alone
[42] = at 0.0781 µM, OCI-C5x cells, without rucaparib
[43] = at 0.0781 µM, OCI-P5x cells, with rucaparib 20 µM, 100% = cells with rucaparib alone
[44] = at 0.0781 µM, OCI-P5x cells, without rucaparib
[45] = at 0.313 µM, OCI-C5x cells, with rucaparib 10 µM, 100% = cells with rucaparib alone
[46] = at 0.313 µM, OCI-C5x cells, without rucaparib
[47] = at 0.313 µM, OCI-P5x cells, with rucaparib 20 µM, 100% = cells with rucaparib alone
[48] = at 0.313 µM, OCI-P5x cells, without rucaparib
[49] = at 1.25 µM, OCI-C5x cells, with rucaparib 10 µM, 100% = cells with rucaparib alone
[50] = at 1.25 µM, OCI-C5x cells, without rucaparib
[51] = at 1.25 µM, OCI-P5x cells, with rucaparib 20 µM, 100% = cells with rucaparib alone
[52] = at 1.25 µM, OCI-P5x cells, without rucaparib
[53] = at 5 µM, OCI-C5x cells, with rucaparib 10 µM, 100% = cells with rucaparib alone
[54] = at 5 µM, OCI-C5x cells, without rucaparib
[55] = at 5 µM, OCI-P5x cells, with rucaparib 20 µM, 100% = cells with rucaparib alone
[56] = at 5 µM, OCI-P5x cells, without rucaparib

Cc1ccc(Nc2nccc(N(C)c3ccc4c(C)n(C)nc4c3)n2)cc1S(N)(=O)=O
4740 and 6080: cell count [13, 21]
5260 and 7730: cell count [13, 22]
active: tube area decrease [4] 97.1% | viability decrease (inhibition) [7] 69.3% | AC50 [10] 5900 nM | AC50 [12] 18600 nM | viability [15, 25] 96.4% | viability [15, 26] 95.3% | viability [15, 27] 99% | viability [15, 32] 99.5% | viability [15, 34] 98.4% | viability [15, 36] 99.3% | viability [15, 37] 98.1% | viability [15, 39] 97.8% | viability [15, 40] 98.3% | viability [15, 43] 97.9% | viability [15, 44] 95.6% | viability [15, 46] 95.9% | viability [15, 48] 90.2% | viability [15, 50] 96.9% | viability [15, 51] 87.9% | viability [15, 52] 91.3% | viability [15, 55] 86% | viability [15, 56] 86%
inactive: nuclear beta-catenin stimulation ([1]; at 10 µM) 5.9% | insulin secretion stimulation [2] 4.9% | viability decrease [3] 20.9% | GLP1 secretion stimulation [5] -3.5% | inhibition of viability [6] 48.8% | viability decrease (inhibition) [8] 14.5% | outcome [9] | outcome [11] | fold change [13, 19] 0.9 and 0.786 | z-score [14, 23] -0.327 and -0.404 | viability [15, 28] 100% | viability [15, 29] 104% | viability [15, 30] 106% | viability [15, 31] 105% | viability [15, 33] 104% | viability [15, 35] 100% | viability [15, 38] 100% | viability [15, 41] 103% | viability [15, 42] 102% | viability [15, 45] 109% | viability [15, 47] 100% | viability [15, 49] 108% | viability [15, 53] 112% | viability [15, 54] 115%
1%: nuclear beta-catenin stimulation ([1]; stimulation, at 2 µM)
1.31 and 0.946: fold change [13, 20]
-0.2 and 1.1: z-score [14, 24]

CC1(C)CCC(C)(C)c2cc(NC(=O)c3ccc(C(=O)O)cc3)ccc21
inactive: nuclear beta-catenin stimulation ([1]; at 10 µM) 8% | insulin secretion stimulation [2] -0.4% | tube area decrease [4] 5.5% | GLP1 secretion stimulation [5] 4% | viability decrease (inhibition) [7] 47.9% | viability decrease (inhibition) [8] 43.1% | outcome [9] | outcome [10] | outcome [11] | outcome [12] | outcome [17] | fold change [13, 19] 0.901 | z-score [14, 23] 0.242
8210: cell count [13, 21]
active: viability decrease [3] 77.6% | inhibition of viability [6] 69.7% | AC50 [16] 23500 nM
-0.199: z-score [14, 24]
0.365: fold change [13, 20]
9110: cell count [13, 22]
8.5%: nuclear beta-catenin stimulation ([1]; stimulation, at 2 µM)

CN(C)C(=O)COC(=O)Cc1ccc(OC(=O)c2ccc(N=C(N)N)cc2)cc1
0.433: fold change [13, 20]
0.4%: nuclear beta-catenin stimulation ([1]; stimulation, at 2 µM)
8730: cell count [13, 22]
inactive: nuclear beta-catenin stimulation ([1]; at 10 µM) 1.4% | insulin secretion stimulation [2] -0.35% | viability decrease [3] 16.9% | tube area decrease [4] -11.6% | GLP1 secretion stimulation [5] -0.7% | inhibition of viability [6] 13.5% | viability decrease (inhibition) [7] -4.4% | viability decrease (inhibition) [8] 4.3% | outcome [9] | outcome [10] | outcome [12] | outcome [17] | fold change [13, 19] 0.981 | z-score [14, 23] -0.283
0.0145: z-score [14, 24]
8560: cell count [13, 21]

CC(C)C[C@H](NC(=O)[C@H](CCc1ccccc1)NC(=O)CN1CCOCC1)C(=O)N[C@@H](Cc1ccccc1)C(=O)N[C@@H](CC(C)C)C(=O)[C@@]1(C)CO1
inactive: insulin secretion stimulation [2] 6.05% | GLP1 secretion stimulation [5] 5.2%
129%: nuclear beta-catenin stimulation ([1]; stimulation, at 2 µM)
active: nuclear beta-catenin stimulation ([1]; at 10 µM) 106% | viability decrease [3] 117% | tube area decrease [4] 110% | inhibition of viability [6] 124% | viability decrease (inhibition) [7] 150% | viability decrease (inhibition) [8] 101% | AC50 [9] 18.7 nM | AC50 [18] 23.5 nM | AC50 [10] 5.25 nM | AC50 [11] 93.5 nM | AC50 [12] 10.5 nM | IC50 [17] 93.4 nM

CNC(=O)c1ccccc1Sc1ccc2c(/C=C/c3ccccn3)n[nH]c2c1
active: tube area decrease [4] 106% | viability decrease (inhibition) [7] 59.2% | viability decrease (inhibition) [8] 56.9% | AC50 [10] 1180 nM | AC50 [12] 5250 nM | IC50 [17] 3720 nM | viability [15, 28] 95.9% | viability [15, 32] 93.6% | viability [15, 36] 98% | viability [15, 40] 94.2% | viability [15, 42] 98.3% | viability [15, 44] 96.6% | viability [15, 46] 97.7% | viability [15, 48] 87.8% | viability [15, 51] 95.4% | viability [15, 52] 85.8% | viability [15, 54] 93.2% | viability [15, 56] 83%
7.2%: nuclear beta-catenin stimulation ([1]; stimulation, at 2 µM)
inactive: nuclear beta-catenin stimulation ([1]; at 10 µM) 4.6% | insulin secretion stimulation [2] 4.65% | viability decrease [3] 21% | GLP1 secretion stimulation [5] 1% | inhibition of viability [6] 45.5% | viability [15, 25] 107% | viability [15, 26] 114% | viability [15, 27] 106% | viability [15, 29] 116% | viability [15, 30] 110% | viability [15, 31] 112% | viability [15, 33] 109% | viability [15, 34] 110% | viability [15, 35] 106% | viability [15, 37] 114% | viability [15, 38] 103% | viability [15, 39] 108% | viability [15, 41] 118% | viability [15, 43] 126% | viability [15, 45] 110% | viability [15, 47] 101% | viability [15, 49] 112% | viability [15, 50] 105% | viability [15, 53] 110% | viability [15, 55] 107%

COc1ccc(-c2ccc3cc(C(=O)O)ccc3c2)cc1C12CC3CC(CC(C3)C1)C2
inactive: nuclear beta-catenin stimulation ([1]; at 10 µM) 21.9% | insulin secretion stimulation [2] 0.9% | GLP1 secretion stimulation [5] -2.3% | outcome [9] | outcome [18] | outcome [11] | outcome [17] | fold change [13, 19] 1.08 and 1.16 | z-score [14, 23] -0.222 and -1.26
32.2%: nuclear beta-catenin stimulation ([1]; stimulation, at 2 µM)
1230 and 1070: cell count [13, 22]
0.775 and 0.908: fold change [13, 20]
active: viability decrease [3] 118% | tube area decrease [4] 99.5% | inhibition of viability [6] 123% | viability decrease (inhibition) [7] 159% | viability decrease (inhibition) [8] 102%
0.947 and 0.282: z-score [14, 24]
1330 and 1240: cell count [13, 21]
